Source: PubChem BioAssay
In the library only some 1.7% were active in any assay of this set; here they are far more common.
IL1B cytotox: HUVEC cytotoxicity counter-screen, IL-1B stimulated; HUVEC cell count loss, Hoechst imaging; cell count reduction, % at 2 µM; 0.41% of 94,000 active; AID 845;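 active means cell count reduction more than 3 SD above the screen-wide mean, cut at about 70% in these data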;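 further: normalized per plate to untreated control cells as the no-loss baseline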
IL1B NFkB pot: enhances IL-1B driven NFkB nuclear translocation. HUVEC IL-1B NFkB p65 nuclear translocation imaging. 0.3% of 94,000 active. activation, % at 2 µM;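 active means activation above 40%, about the mean plus 3 SD, also judged a hit on visual image review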;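 further: percent activation is computed from the nuclear over cytoplasmic p65 intensity ratio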
E-sel TNF inh: TNF alpha driven E-selectin expression inhibition; HUVEC TNFa-induced E-selectin immunofluorescence, high content; inhibition, % at 2 µM; 0.71% of 120,000 active; AID 1246;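 active means inhibition above the batch mean plus 3 SD, and confirmed as a hit on visual image review, cut at about 43% in these data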;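 further: 0% = TNF-stimulated DMSO wells and 100% = unstimulated control wells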
VCAM1 TNFa inh: reduces TNF alpha induced VCAM1 expression in HUVEC. HUVEC TNFa-induced VCAM-1 immunofluorescence, high-content imaging. AID 802. 0.48% of 95,000 active. inhibition, % at 2 µM;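 active means inhibition above the batch mean plus 3 SD, with images confirmed as a hit by eye, cut at about 37% in these data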;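 further: 0% = TNF-stimulated DMSO wells and 100% = unstimulated control wells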
IL1B NFkB inh: blocks IL-1B driven NFkB nuclear translocation in HUVEC cells. HUVEC IL-1B NFkB p65 nuclear translocation imaging. 0.43% of 94,000 active. inhibition, % at 2 µM;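 active means inhibition above about 30% together with a positive call from visual inspection of the well image, limit read from the data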;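 further: nuclear over cytoplasmic p65 intensity ratio measured by imaging; 0% = IL-1B stimulated DMSO wells and 100% = unstimulated DMSO wells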
HUVEC tox TNFa: HUVEC cytotoxicity counter-screen, TNF alpha stimulated; 0.17% of 93,000 active; HUVEC TNFalpha-stimulated, Hoechst cell count, imaging; cell count reduction, % at 2 µM;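 active means cell count reduction exceeding the screen mean by over 5 SD, scaled to untreated wells per plate, cut at about 78% in these data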;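 further: cells counted after 24 h of TNF alpha exposure following the 1 h pretreatment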
The depositor's hits bear a star.

For O=C(CN1CCN(c2cccc(C(F)(F)F)c2)CC1)Nc1cccc(C(F)(F)F)c1 the results were IL1B cytotox -1, IL1B NFkB pot -9, E-sel TNF inh 4, VCAM1 TNFa inh -2, IL1B NFkB inh 9 and HUVEC tox TNFa 3.
For CCn1c(SCC(=O)NC(C)c2ccccc2)nc2ccccc21 (stereo not drawn) the results were IL1B cytotox -17, IL1B NFkB pot -2, E-sel TNF inh -27, VCAM1 TNFa inh 63*, IL1B NFkB inh 2 and HUVEC tox TNFa 28.
CC1Cc2ccccc2N1C(=O)CSc1nnc2n1C(C)(C)Cc1ccccc1-2 (stereo not drawn) was read as IL1B cytotox 95*, IL1B NFkB pot -98, E-sel TNF inh -1 and IL1B NFkB inh 98*.
For CC(C)N(C(=O)C(=O)c1cccn1-c1ccccc1C#N)C(C)C the results were IL1B cytotox 0, IL1B NFkB pot 1, E-sel TNF inh 12, VCAM1 TNFa inh -4, IL1B NFkB inh -1 and HUVEC tox TNFa 2.
For CCC(=O)Nc1ccc(C(=O)NCCCn2ccnc2)cc1 the results were E-sel TNF inh 22.
`Clc1ccc(C2=Nn3c(nnc3-c3cccnc3)SC2)s1` gave IL1B cytotox 0, IL1B NFkB pot 24, VCAM1 TNFa inh 78*, IL1B NFkB inh -24 and HUVEC tox TNFa 72.
CCCC(C)C(=O)NCc1ccccc1OC (stereo not drawn) was read as IL1B cytotox 0, IL1B NFkB pot 123*, E-sel TNF inh -13, VCAM1 TNFa inh -4, IL1B NFkB inh -123 and HUVEC tox TNFa -6.
CCC(=O)N1CCc2cc(Br)cc(S(=O)(=O)NCc3ccco3)c21 was read as E-sel TNF inh 79*.
For O=C(CSc1nnc(-c2ccccc2)n1Cc1ccco1)NCc1ccc2c(c1)OCO2 the results were IL1B cytotox 8, IL1B NFkB pot 59*, E-sel TNF inh 11, VCAM1 TNFa inh 15, IL1B NFkB inh -59 and HUVEC tox TNFa -6.
For Cc1cccc2c1[nH]c1nc(N/N=C\c3ccco3)nnc12 the results were IL1B cytotox -25, IL1B NFkB pot 0, VCAM1 TNFa inh 1, IL1B NFkB inh 0 and HUVEC tox TNFa -1.
CC(=O)Nc1c(C(=O)N2CCN(c3ncccn3)CC2)cnn1-c1ccccc1Cl was read as IL1B cytotox -48, IL1B NFkB pot 40*, E-sel TNF inh -20, VCAM1 TNFa inh 28, IL1B NFkB inh -40 and HUVEC tox TNFa 11.
`COCCCNC(=O)Cn1c(=O)n(CCCCCC(=O)NCc2ccc3c(c2)OCO3)c(=O)c2sccc21` gave E-sel TNF inh -18.
`Cc1cc(NCCOCCO)n2ncc(-c3ccc(Cl)cc3)c2n1` gave IL1B cytotox 91*, IL1B NFkB pot 29, E-sel TNF inh -9, VCAM1 TNFa inh 15, IL1B NFkB inh -29 and HUVEC tox TNFa -23.
For COc1ccccc1NC=C1C(=O)OC(C)(C)OC1=O the results were IL1B cytotox -1, IL1B NFkB pot -91, VCAM1 TNFa inh 8, IL1B NFkB inh 91* and HUVEC tox TNFa -26.
`OCCSc1nnc(Nc2ccccc2)s1` gave IL1B cytotox 12, IL1B NFkB pot -4, VCAM1 TNFa inh 29, IL1B NFkB inh 4 and HUVEC tox TNFa 78*.
O=C(Nc1ccccc1)N1CCn2c1nc1ccccc12 was read as IL1B cytotox -8, IL1B NFkB pot 0, E-sel TNF inh -13, VCAM1 TNFa inh 16, IL1B NFkB inh 0 and HUVEC tox TNFa 10.
O=S(=O)(Nc1ccc2c3c(cccc13)CC2)c1ccc(F)cc1 was read as IL1B cytotox 26, IL1B NFkB pot 10, E-sel TNF inh -43, VCAM1 TNFa inh -3, IL1B NFkB inh -10 and HUVEC tox TNFa 10.
`CO/C([O-])=N/c1c[n+](-c2ccc(Cl)cc2)no1` gave E-sel TNF inh 59*, VCAM1 TNFa inh -4 and HUVEC tox TNFa -8.
For Cc1ccc(N(C(=O)C2CCCC2)C2C=CS(=O)(=O)C2)cc1C (stereo not drawn) the results were IL1B cytotox -20, IL1B NFkB pot 44*, E-sel TNF inh -26, VCAM1 TNFa inh 15, IL1B NFkB inh -44 and HUVEC tox TNFa -1.
Cc1cc(C(=O)NN=C2C3CC4CC(C3)CC2C4)c2ccccc2n1 was read as IL1B cytotox -51, IL1B NFkB pot -2, E-sel TNF inh -3, VCAM1 TNFa inh 52*, IL1B NFkB inh 2 and HUVEC tox TNFa 27.
